{"source": "PubChem BioAssay AID1851", "about": "(National Center for Advancing Translational Sciences (NCATS), 2009)", "note": "Values joined by “and” are separate entries in the source; they are usually repeats but may differ in a detail not shown here. Equal entries are not always repeated. Hit rate of the full screen: of about 16,000 compounds, about 4,000 (25%) were called active. About 26% were inconclusive and are not listed. Calls come from the whole dose curve; as a rule, active = well fitted curve in the direction sought with a large enough effect; inconclusive = small, poorly fitted or top-dose-only effect, or effect the other way; inactive = no such curve, though single readings can be large or run the other way. These entries were drawn from the full list. The source holds several records for some structures; these can differ, active in one and inactive in another. % is set by controls: 0 for no effect and ±100 for the full control effect.", "data": [{"target": "Cytochrome P450 2C9 (Homo sapiens) (UniProt P11712)", "sequence (P11712 whole entry, looked up)": "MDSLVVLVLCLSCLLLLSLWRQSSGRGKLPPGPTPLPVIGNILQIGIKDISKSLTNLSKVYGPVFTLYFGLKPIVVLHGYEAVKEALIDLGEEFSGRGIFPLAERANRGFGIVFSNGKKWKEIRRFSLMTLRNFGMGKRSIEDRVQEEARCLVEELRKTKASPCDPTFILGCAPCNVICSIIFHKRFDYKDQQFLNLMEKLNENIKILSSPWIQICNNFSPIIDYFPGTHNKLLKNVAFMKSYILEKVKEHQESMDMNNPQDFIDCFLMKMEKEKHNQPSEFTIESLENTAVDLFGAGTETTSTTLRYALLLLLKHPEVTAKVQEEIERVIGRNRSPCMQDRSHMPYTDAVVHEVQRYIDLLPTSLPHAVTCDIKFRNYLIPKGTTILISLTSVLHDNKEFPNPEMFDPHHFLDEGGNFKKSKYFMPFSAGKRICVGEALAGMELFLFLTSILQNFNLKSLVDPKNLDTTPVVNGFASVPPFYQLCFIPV", "experiment": "Cytochrome panel assay with activity outcomes", "details": "recombinant CYP, pro-luciferin dealkylation, luminescence, p450-cyp2c9; series mostly up to 57.1 µM; activity, negative = inhibition: at the top concentration", "values": [{"smiles": "C[C@H]1C(=O)O[C@@H]2CCN3CC=C(COC(=O)[C@@](C)(O)[C@@]1(C)O)[C@H]23", "activity, negative = inhibition": "24.7% [at 25.6 µM] (inactive)"}, {"smiles": "c1csc(CN2CCC3(CCNCC3)CC2)n1", "activity, negative = inhibition": "5.14% (inactive)"}, {"smiles": "C[C@@H](C(=O)OC1C[C@H]2CC[C@@H](C1)N2C)c1ccc(Br)cc1", "note": "(stereo partly drawn)", "activity, negative = inhibition": "2% (inactive)"}, {"smiles": "NCCCNCCSP(=O)(O)O", "activity, negative = inhibition": "-9.99% (inactive)"}, {"smiles": "O=C(CCN1CC2CCC(CC2)C1)c1cccs1", "activity, negative = inhibition": "-7.86% [at 11.4 µM] (inactive)"}, {"smiles": "C[C@@H](Cc1cccc(C(F)(F)F)c1)NCCCc1ccccc1", "activity, negative = inhibition": "-1.99% (inactive)"}, {"smiles": "CCOC(=O)Cn1cc(C(=O)c2ccccc2F)c2ccccc21", "AC50": "7.08 µM (active)"}, {"smiles": "NC(N)=NCCN=C(N)N", "activity, negative = inhibition": "3.96% [at 11.4 µM] (inactive)"}, {"smiles": "NC[C@@H](O)CSP(=O)(O)O", "activity, negative = inhibition": "10.5% [at 11.4 µM] (inactive)"}, {"smiles": "C[C@H](CCC(=O)O)[C@H]1CC[C@]2(C)[C@@H]3C(=O)C[C@H]4C(C)(C)[C@@H](O)CC[C@]4(C)[C@H]3C(=O)C[C@@]12C", "activity, negative = inhibition": "-0.996% [at 11.4 µM] (inactive)"}, {"smiles": "C[As+](C)(c1ccc(Br)c([N+](=O)[O-])c1)c1ccc(Br)c([N+](=O)[O-])c1.O=[N+]([O-])O", "activity, negative = inhibition": "1.81% [at 11.4 µM] (inactive)"}, {"smiles": "CC(C)[C@]1(O)[C@@H](OC(=O)c2ccc[nH]2)[C@]2(O)[C@@]3(C)C[C@@]4(O)O[C@@]5([C@H](O)[C@@H](C)CC[C@]35O)[C@]2(O)[C@]41C", "activity, negative = inhibition": "13.6% [at 11.4 µM] (inactive)"}, {"smiles": "CCCCN1C(=O)/C(=C\\c2ccco2)C(=O)N(CCc2ccccc2)C1=O", "AC50": "7.94 µM (active)"}, {"smiles": "C=CCN1C[C@H](C)N([C@H](c2ccc(C(=O)N(CC)CC)cc2)c2cccc(OC)c2)C[C@H]1C", "activity, negative = inhibition": "-11.6% (inactive)"}, {"smiles": "O=C(O)c1ccccc1-c1c2cc(Br)c(=O)cc-2oc2[c]([Hg])c(O)c(Br)cc12", "AC50": "0.631 µM (active)"}, {"smiles": "COc1cc(CCN)c(OC)c(OC)c1", "activity, negative = inhibition": "-1.31% [at 11.4 µM] (inactive)"}, {"smiles": "O=C(O)[C@@H](O)[C@@H](O)[C@@H]1[O][Sb][O][C@@H]1CO", "activity, negative = inhibition": "5.16% [at 11.4 µM] (inactive)"}, {"smiles": "CN1CC[C@@]2(CCCN(C(=O)c3ccco3)C2)C1", "activity, negative = inhibition": "5.65% (inactive)"}, {"smiles": "COc1ccc2[nH]c3c(c2c1)CCN=C3C", "activity, negative = inhibition": "-24.9% [at 25.6 µM] (inactive)"}, {"smiles": "O=C(Nc1ccc(C(F)(F)F)cc1)c1cccn(Cc2ccc3c(c2)OC(F)(F)O3)c1=O", "AC50": "8.91 µM (active)"}, {"smiles": "NNC(N)=O", "activity, negative = inhibition": "21.6% (inactive)"}, {"smiles": "Cc1c2cc[n+](CCN3CCCCC3)cc2c(C)c2c1[nH]c1ccc(O)cc12", "activity, negative = inhibition": "17.8% [at 11.4 µM] (inactive)"}, {"smiles": "CC(C)CN1CCCC2(CCN(C(=O)c3ccncc3)CC2)C1", "activity, negative = inhibition": "-28.7% (inactive)"}, {"smiles": "COc1cc2c(cc1O)C[C@@H]1c3c(cc(O)c(OC)c3-2)CCN1C", "activity, negative = inhibition": "-4.78% [at 11.4 µM] (inactive)"}, {"smiles": "O[C@H](CN1CC1)[C@@H](O)CN1CC1", "activity, negative = inhibition": "4% [at 11.4 µM] (inactive)"}, {"smiles": "C=C(CC1(CNP(=O)(c2ccccc2)c2ccccc2)CC1)c1ccccc1", "AC50": "10 µM (active)"}, {"smiles": "CCCCc1nc2ccccc2c(=O)n1-c1ccccc1[N+](=O)[O-]", "AC50": "11.2 µM (active)"}, {"smiles": "N[C@@H]1C=CC=C(C(=O)O)C1", "activity, negative = inhibition": "inactive"}, {"smiles": "C1C[C@@H]2CN(CCCN3CCOCC3)[C@@H](C1)O2", "activity, negative = inhibition": "-4.7% [at 11.4 µM] (inactive)"}, {"smiles": "O=C(Cc1ccc(Cl)c(Cl)c1)N1CCCC[C@H]1CN1CCCC1", "activity, negative = inhibition": "-9.68% (inactive)"}, {"smiles": "O=C1c2cc([N+](=O)[O-])ccc2-c2ccc3c4ccc5c6c(ccc(c7ccc1c2c73)c64)C(=O)c1cc([N+](=O)[O-])ccc1-5", "activity, negative = inhibition": "-26.9% [at 11.4 µM] (inactive)"}, {"smiles": "C[C@H](N)c1cccc(Cl)c1Cl", "activity, negative = inhibition": "-4.33% (inactive)"}, {"smiles": "CCCC[N+]1(C)[C@@H]2CC(OC(=O)[C@@H](CO)c3ccccc3)C[C@H]1[C@H]1O[C@H]12", "note": "(stereo partly drawn)", "activity, negative = inhibition": "25.2% (inactive)"}, {"smiles": "CC(=O)O[C@H]1C[C@@H](O[C@@H]2[C@H](C)O[C@H](O[C@@H]3[C@H](C)O[C@H](O[C@@H]4CC[C@@]5(C)[C@@H](CC[C@]6(C)[C@]5(C)C[C@H](O)[C@]5(C)[C@@H](C7=CC(=O)OC7)CC[C@@]56O)C4)C[C@@H]3O)C[C@@H]2O)O[C@@H](C)[C@H]1O[C@H]1O[C@@H](CO)[C@@H](O)[C@@H](O)[C@@H]1O", "activity, negative = inhibition": "0.428% [at 25.6 µM] (inactive)"}, {"smiles": "CCOC(=O)c1ncn2c1[C@H]1CCCN1C(=O)c1cc(OC)ccc1-2", "activity, negative = inhibition": "15.1% (inactive)"}, {"smiles": "CC[N+](CC)(CC)CCOc1cccc(OCC[N+](CC)(CC)CC)c1OCC[N+](CC)(CC)CC", "activity, negative = inhibition": "-12% (inactive)"}, {"smiles": "COCCn1c(SCc2nc3sc(C(=O)OC)c(C)c3c(=O)[nH]2)nc2ccccc21", "AC50": "0.891 µM (active)"}, {"smiles": "O=C(c1ccccc1F)c1cn(CC(=O)N2CCOCC2)c2ccccc12", "AC50": "11.2 µM (active)"}, {"smiles": "O[Si@](CCCN1CCCCC1)(c1ccc(F)cc1)C1CCCCC1", "activity, negative = inhibition": "inactive"}, {"smiles": "CCC1=C(C[C@H]2NCCc3ccccc32)C[C@@H]2c3cc(OC)c(OC)cc3CCN2C1", "activity, negative = inhibition": "-10.7% [at 11.4 µM] (inactive)"}, {"smiles": "CSCC[C@@H](N)P(C)(=O)O", "activity, negative = inhibition": "21.1% [at 11.4 µM] (inactive)"}, {"smiles": "C=CCn1c(O)c(C(C)=NCCCN2CCOCC2)c(=O)[nH]c1=O", "activity, negative = inhibition": "-27.5% (inactive)"}, {"smiles": "C(#CCN1CCCC1)CN1CCCC1", "activity, negative = inhibition": "7.11% [at 25.6 µM] (inactive)"}, {"smiles": "CCOc1ccc2c(c1)C(C)=CC(C)(C)N2", "AC50": "2 µM (active)"}, {"smiles": "CC[n+]1c(/C=C/N(C)c2ccccc2)sc2ccc(Cl)cc21", "activity, negative = inhibition": "-6.79% (inactive)"}, {"smiles": "C[Se]C[C@@H](N)C(=O)O", "activity, negative = inhibition": "10.4% (inactive)"}, {"smiles": "O=[As](O)(O)c1ccc(N=Nc2ccc(O)cc2)cc1", "activity, negative = inhibition": "-6.31% [at 11.4 µM] (inactive)"}, {"smiles": "Cc1nccc2c1[nH]c1ccccc12", "activity, negative = inhibition": "inactive"}, {"smiles": "NCCc1ccc(S(=O)(=O)O)cc1[N+](=O)[O-]", "activity, negative = inhibition": "8.12% [at 11.4 µM] (inactive)"}, {"smiles": "CP(=O)(O)C1=CCNCC1", "activity, negative = inhibition": "18.5% (inactive)"}, {"smiles": "N=C(N)SCc1ccc(Cl)c2ccccc12", "note": "(tested in a mixture with another compound)", "AC50": "3.98 µM (active)", "activity, negative = inhibition": "9.59% [at 11.4 µM] (inactive)"}, {"smiles": "NC[C@H](O)c1cc(O)c(O)cc1F", "activity, negative = inhibition": "-14.1% (inactive)"}, {"smiles": "CCc1ccccc1NC(=S)NC1CC2CCC(C1)N2Cc1ccco1", "note": "(stereo not drawn)", "activity, negative = inhibition": "19.7% (inactive)"}, {"smiles": "C[C@H](NC(C)(C)C)C(=O)c1cccc(Cl)c1", "activity, negative = inhibition": "inactive"}, {"smiles": "CO[C@@H]1CC=C2CCN3CCC4=C(CC(=O)OC4)[C@]23C1", "activity, negative = inhibition": "11.3% (inactive)"}, {"smiles": "COc1cc(C(=O)OC2C[C@H]3CC[C@@H](C2)N3C)ccc1O", "note": "(stereo partly drawn)", "activity, negative = inhibition": "inactive"}, {"smiles": "c1cnc(N2CCC3(CCNCC3)CC2)nc1", "activity, negative = inhibition": "-14.4% (inactive)"}, {"smiles": "CS(=O)c1ccc(-c2nc(-c3ccc(F)cc3)c(-c3ccncc3)[nH]2)cc1", "note": "(stereo not drawn)", "AC50": "inactive and 2 µM (active)"}, {"smiles": "CCn1cc(C(=O)O)c(=O)c2cc3c(cc21)OCO3", "activity, negative = inhibition": "7.22% (inactive)"}, {"smiles": "Cc1cc(NC(=O)CCC(=O)N2CCC3(CC2)OCCO3)no1", "activity, negative = inhibition": "14.5% (inactive)"}, {"smiles": "S=C(S)N1CCCC1", "AC50": "20 µM (active)"}, {"smiles": "C[C@H](N[C@@H](C)CCc1ccccc1)[C@H](O)c1ccc(O)cc1", "activity, negative = inhibition": "-17.1% (inactive)"}]}]}
